Bioassay records (PubChem)
Hits are enriched below; roughly 2.4% of the tested compounds scored in any of these assays.
Cruzain Triton = blocks cruzain activity in presence of Triton detergent; hit rate 0.43% among 200,000; purified cruzain, Z-FR-AMC fluorescence, 0.01% Triton; AID 1478; P25779; Potency, µM, inactives show max response, negative = inhibition, most hits filed as inhibitors;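 note: plate controls were neutral wells for no effect and buffer without enzyme for full effect; nearly all actives have a fitted effect of over 40% in size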
Target sequence (P25779 123-467 limits assumed): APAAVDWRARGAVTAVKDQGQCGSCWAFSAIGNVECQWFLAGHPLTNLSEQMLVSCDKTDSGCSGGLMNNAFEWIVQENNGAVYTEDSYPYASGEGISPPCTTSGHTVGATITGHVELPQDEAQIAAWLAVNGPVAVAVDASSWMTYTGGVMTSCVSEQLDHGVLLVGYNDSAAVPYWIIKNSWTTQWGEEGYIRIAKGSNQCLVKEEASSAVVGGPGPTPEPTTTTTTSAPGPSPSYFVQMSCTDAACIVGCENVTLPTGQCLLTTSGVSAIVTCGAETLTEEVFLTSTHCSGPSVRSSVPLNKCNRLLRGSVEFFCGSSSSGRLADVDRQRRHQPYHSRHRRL
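Cruzain (1.5 nM) preincubated 15 min at RT with compound in 100 mM sodium acetate pH 5.5, 5 mM DTT, 0.01% Triton X-100. Reaction started with 2 uM Z-FR-AMC; AMC fluorescence (ex 360/em 450 nm) change over 60 s gave rate.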
Cruzain noTriton = inhibitors of Trypanosoma cruzi cruzain without detergent | P25779 | purified cruzain, Z-FR-AMC fluorescence, no detergent | Potency, µM, without a hit: max response, negative = inhibition, usual class: inhibitors | hit rate 2.3% among 200,000;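 note: plate controls were enzyme without inhibitor for no effect and buffer without enzyme for full effect; nearly all actives have a fitted effect of over 40% in size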
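Purified cruzain at 1.5 nM, pre-incubated 15 min with compound at room temperature in 100 mM sodium acetate pH 5.5, 5 mM DTT, 0.00005% Triton X-100. Reaction started with 2 uM Z-FR-AMC; AMC fluorescence increase over 60 s gives rate.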
Starred values were filed as active, the others as inactive. Calls come from the whole dose curve; as a rule, active = well fitted curve in the direction sought with a large enough effect; inconclusive = small, poorly fitted or top-dose-only effect, or another doubt; inactive = no such curve, though single readings can be large; an effect the other way counts as inactive or inconclusive. Potency is the fitted concentration of half-maximal effect.

How did CC(/C=C/c1ccc(N(C)C)cc1)=N\N=C(/N)SC1CC(=O)N(c2ccc(C(=O)O)cc2)C1=O (stereo not given) do in these assays?
Cruzain Triton: inconclusive; Cruzain noTriton: 10µM*

Results for COc1ccc(NC(=O)C2CCN(C3=NS(=O)(=O)C(c4ccc(C)c(C)c4)=C3C)CC2)cc1OC ?
Cruzain Triton: -1%; Cruzain noTriton: inconclusive

How did Cc1ccccc1-n1nc(C(=O)c2cccs2)cc(-c2nc3ccccc3[nH]2)c1=N do in these assays?
Cruzain Triton: -6%; Cruzain noTriton: 25µM*

What do the screens show for `CCCCOCCCNc1ncnc2c1[nH]c1ccccc12`?
Cruzain Triton: inconclusive; Cruzain noTriton: -29%

Results for O=C(CCN1CCCCC1)c1csc2ccccc12 ?
Cruzain Triton: -23%; Cruzain noTriton: 2.5µM*

Results for CC(C)CN(C#N)c1nc(N2CCOCC2)nc(N2CCOCC2)n1 ?
Cruzain Triton: 3%; Cruzain noTriton: 19%

What do the screens show for `CCOc1ccccc1OCC(=O)Nc1ccc(N2CCCCC2)cc1`?
Cruzain Triton: 2%; Cruzain noTriton: -5%

How did O=C(O)CCC[C@H](O)\C=C/C=C/C=C/[C@H](O)C/C=C\CCCCCO do in these assays?
Cruzain Triton: 5%; Cruzain noTriton: -10%

How did COC(=O)c1c(NC(=O)COC(=O)CCS(=O)(=O)c2ccc(C)cc2)sc(C)c1C do in these assays?
Cruzain Triton: -7%; Cruzain noTriton: 9%

How did O=C(Nc1ccc(Cl)cc1)C1CCN(c2nc3ccccc3nc2C(F)(F)F)CC1 do in these assays?
Cruzain Triton: 1%; Cruzain noTriton: 4%

What do the screens show for `O=C(CSc1nc(-c2ccccc2F)nc2nc[nH]c12)Nc1c(Cl)cc(Cl)cc1Cl`?
Cruzain Triton: -4%; Cruzain noTriton: 6.3µM*

Results for Cc1ccc(S(=O)(=O)Oc2ccccc2/C=N/NC(=O)c2nn(C)cc2[N+](=O)[O-])cc1 ?
Cruzain Triton: -6%; Cruzain noTriton: 5%

What do the screens show for `Cc1ccc(-c2nc3cc(C(C)C)ccc3o2)cc1NC(=O)c1cc2ccccc2o1`?
Cruzain Triton: -1%; Cruzain noTriton: inconclusive

How did Brc1cccc(-c2nnc(SCc3nc4ccccc4[nH]3)o2)c1 do in these assays?
Cruzain Triton: 14µM*; Cruzain noTriton: 13µM*

How did CCOc1cccc(C2c3[nH]c4ccccc4c3CCN2C(=O)CSCc2ccc(F)cc2)c1 (stereo not given) do in these assays?
Cruzain Triton: 8%; Cruzain noTriton: -3%

How did COc1ccccc1NC(=O)Cn1c(=O)c(CNc2ccccc2)cc2cc(OC)c(OC)cc21 do in these assays?
Cruzain Triton: -4%; Cruzain noTriton: inconclusive

What do the screens show for `Cc1sc2nc(SCc3nc(-c4ccccc4)no3)n(-c3ccccc3)c(=O)c2c1C`?
Cruzain Triton: -3%; Cruzain noTriton: 25µM*

Results for CCOc1ccc(CCNC(=O)c2ccc(-c3nc(COc4ccc(C)cc4)c(C)o3)cc2)cc1 ?
Cruzain Triton: 1%; Cruzain noTriton: -1%

How did Cc1ccc2oc(-c3cc(NC(=O)c4ccco4)ccc3Cl)nc2c1 do in these assays?
Cruzain Triton: -11%; Cruzain noTriton: 0%

What do the screens show for `CCNc1ncc2nc(C)c(=O)n(Cc3cccs3)c2n1`?
Cruzain Triton: -4%; Cruzain noTriton: -4%

How did Cc1ccc(C)c2[nH]c(=O)c(CN(CCN3CCCC3)C(=O)Nc3cccc(Cl)c3)cc12 do in these assays?
Cruzain Triton: -22%; Cruzain noTriton: 25µM*

How did Cc1cc(C)n2nc(-c3ccc(F)cc3)nc2n1 do in these assays?
Cruzain Triton: 7%; Cruzain noTriton: -6%

What do the screens show for `COc1cc(NC(=O)CN2C(=O)NC(C)(c3ccccc3)C2=O)c(C)cc1[N+](=O)[O-]` (stereo not given)?
Cruzain Triton: -5%; Cruzain noTriton: -11%

How did CCN(CC)c1ccc(/C=N/N(c2ccccc2)c2ccccc2)c(O)c1 do in these assays?
Cruzain Triton: -4%; Cruzain noTriton: inconclusive

Results for O=C(Nc1ncc(Cc2ccccc2Cl)s1)c1ccc(-c2cccc([N+](=O)[O-])c2)o1 ?
Cruzain Triton: -1%; Cruzain noTriton: 6.3µM*

How did Cc1ccc(NC(=O)COC(=O)CNC(=O)c2ccc3ccccc3c2)c([N+](=O)[O-])c1 do in these assays?
Cruzain Triton: 7.1µM*; Cruzain noTriton: 3.2µM*

What do the screens show for `CCOc1ccc(Br)cc1S(=O)(=O)Nc1ccc(C(=O)OCC(=O)N(C)c2ccccc2)cc1`?
Cruzain Triton: -7%; Cruzain noTriton: -16%

What do the screens show for `N#C/C(=C\c1ccc(-c2ccc(F)cc2)o1)C(=O)Nc1nc(-c2cccs2)cs1`?
Cruzain Triton: 5%; Cruzain noTriton: 6.3µM*

Results for CCOCCOCC ?
Cruzain Triton: 7%; Cruzain noTriton: 4%

What do the screens show for `COc1ccc(C)cc1NC(=O)C1CCN(S(=O)(=O)c2ccc3[nH]c4c(c3c2)CCCCC4)CC1`?
Cruzain Triton: -1%; Cruzain noTriton: 16µM*

What do the screens show for `COCCCn1c(-c2ccco2)nc2ccccc2c1=O`?
Cruzain Triton: -1%; Cruzain noTriton: 4%

What do the screens show for `O=C(Nc1cccc(Cl)c1)c1ccc2nc(Cc3ccccc3)oc2c1`?
Cruzain Triton: -8%; Cruzain noTriton: -19%
